# Glioma ERSR ind – qHTS for Inducers of the Endoplasmic Reticulum Stress Response (ERSR) in Human Glioma: qHTS; Potency, µM, for inactives: top-dose activation, usual class: activators; actives 0.02% (n = 420,000); U87-MG GRP78 promoter luciferase reporter, 16 h; active = well fitted activation curve with a large enough effect; also: potency is read from the fitted curve at half-maximal effect; series mostly up to about 76 µM; % of control where 0% means no effect; nearly all actives have a fitted effect of over 35% in size
#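 Stably transfected U87-MG human glioma cells carrying a GRP78-based luminescent sensor were seeded at 1000 cells/well, pin-dosed with compounds and incubated 16 h. Luciferase reagent was then added, and end-point luminescence was read after 10 min at room temperature.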
# TRHR PAM – qHTS for Small Molecule Agonists and Allosteric Enhancers of Human TRH Receptor: Primary Screen for Enhancers. Thyrotropin-releasing hormone receptor (Homo sapiens), P34981. TRHR cells, fluo-8 calcium fluorescence, EC20 TRH enhancement. enhancement, % at 2 µM. actives 0.66% (n = 360,000). AID 493056, 2011; in the data active = enhancement above about 30%; also: 0% is about no effect
# Target sequence (P34981 whole entry, looked up): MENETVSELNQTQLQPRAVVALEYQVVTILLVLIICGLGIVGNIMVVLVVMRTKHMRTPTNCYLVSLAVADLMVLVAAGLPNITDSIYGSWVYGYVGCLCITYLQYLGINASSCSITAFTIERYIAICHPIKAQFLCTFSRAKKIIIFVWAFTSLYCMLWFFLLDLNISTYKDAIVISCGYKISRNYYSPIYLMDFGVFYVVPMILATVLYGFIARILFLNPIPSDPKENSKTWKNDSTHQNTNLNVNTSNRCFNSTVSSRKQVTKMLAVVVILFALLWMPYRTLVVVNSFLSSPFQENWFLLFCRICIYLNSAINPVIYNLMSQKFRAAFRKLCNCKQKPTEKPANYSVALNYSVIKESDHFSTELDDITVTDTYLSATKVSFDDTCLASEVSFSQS
#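 TRHR-expressing cells loaded with fluo-8 calcium dye were read kinetically (ex 480/em 530) during compound addition, then stimulated with an EC20 of TRH (10 nM final). Enhancement of the Gq-mediated intracellular calcium response was scored.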
# D1 antagonist – Antagonist of Human D 1 Dopamine Receptor: qHTS. actives 3.2% (n = 360,000). D(1A) dopamine receptor (Homo sapiens), P21728. AID 504652, 2011. HEK293 TREx D1 cells, calcium flux, dopamine EC80; stronger effect = lower value. activity change, negative = inhibition, % at 10 µM; in the data active = activity change below about -30%; also: % is scaled to controls: 0 for no effect and ±100 for the full control effect
#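 Allosteric or orthosteric antagonism assessed as attenuation of the calcium response to EC80 dopamine, added 180 s after compound, in induced HEK293 Trex D1 cells loaded with no-wash calcium dye.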
# D1 agonist – Allosteric Agonists of the Human D1 Dopamine Receptor: qHTS | activation, % at 2 µM | HEK293 T-REx D1 cells, calcium flux, agonist mode | actives 1% (n = 360,000) | AID 504660, 2011; also: 0% is about no effect
#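 Agonism was scored from calcium flux recorded over 180 s (1 read/s) after pintool compound addition, following a 10-cycle baseline. Cells were inducible force-coupled HEK293 TREx D1, plated overnight at 30 C and loaded with no-wash calcium dye.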
# D1 PAM – Potentiators of Human D1 Dopamine Receptor: qHTS; D(1A) dopamine receptor (Homo sapiens), P21728; HEK293 TREx D1 cells, calcium flux, dopamine EC20 potentiation; potentiation, % at 10 µM; actives 0.036% (n = 360,000); AID 504651, 2011; in the data active = potentiation above about 30%; also: 0% is about no effect
# TRHR agonist – qHTS for Small Molecule Agonists and Allosteric Enhancers of Human TRH Receptor: Primary Screen for Agonists; Thyrotropin-releasing hormone receptor (Homo sapiens), P34981; TRHR cells, calcium flux fluo-8, FDSS agonist mode; activation, % at 2 µM; actives 0.18% (n = 360,000); AID 493084, 2011; also: 0% is about no effect
#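 TRHR-expressing cells, plated overnight in medium with 10% serum, were loaded with fluo-8 calcium dye at room temperature. After a 10 s baseline, library compound was pin-added and calcium release was recorded kinetically (ex 480/em 530) as agonist response.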
# An asterisk follows results filed as active; ? = inconclusive; · = not tested or not shown. Only some compounds are listed: those with a hit (about 4% of all), similar ones and a draw of the others. Rule as the data show it, unless noted: active = activation above about 30%; inactive = the rest.
SMILES,Glioma ERSR ind,TRHR PAM,D1 antagonist,D1 agonist,D1 PAM,TRHR agonist
CCCc1c(NC(=O)Nc2ccc(F)cc2)cnn1-c1ccccc1,2.1%,3.0,-46.0*,14.1,-3.6,0.1
CC1CCCN(C(=O)C(=O)c2cn(CC(=O)N3CCCCCC3)c3ccccc23)C1 (stereo not given),-5.4%,1.5,-12.7,5.5,-3.4,0.1
Cc1nc(CS(=O)(=O)c2ccccn2)sc1C(=O)NNC(=O)c1ccccc1,-4.1%,-1.2,-31.8*,1.5,-6.2,0.2
Cc1ccc(N2C(=O)N(CC(=O)NC(c3ccccc3)c3ccccc3)C(=O)C2C)cc1 (stereo not given),0.9%,-8.6,-11.8,8.6,-1.9,0.6
COc1ccc(S(=O)(=O)N2CCC(N3CCN(Cc4ccc(F)cc4)C(=O)C3=O)CC2)cc1,-4.0%,3.1,-35.9*,2.4,1.0,-1.1
O=C(COc1ccc(Cl)cc1)Nc1ccc(C(=O)NCc2cccnc2)cc1,-2.8%,1.2,5.6,9.7,-4.2,0.0
O=[N+]([O-])c1ccc(Cl)cc1N1CCOCC1,-5.5%,4.8,-2.8,1.4,0.1,-0.8
Cn1c(C(=O)Nc2ccc(Cl)cc2)cc2cc(Cl)ccc21,-0.5%,32.5*,0.2,3.1,-4.5,0.8
O=C(NCCC[N+]1=CC=N[C@H]1c1ccccc1)N1CCCc2nc(-c3ccc(Br)cc3)ccc21,-2.1%,·,·,·,·,·
O=C1OCCC1N(C(=O)C1CC1)c1cccc(Cl)c1 (stereo not given),-7.8%,·,·,·,·,·
COc1cc(C(=O)Nc2ccc(S(=O)(=O)Nc3cc(C)on3)cc2)cc(OC)c1OC,?,8.5,-79.3*,-0.4,-1.6,-0.1
O=C(C[n+]1cccc(CNC(=O)c2ccc(OC(F)F)cc2)c1)Nc1ccccc1Cl,-5.8%,8.7,-31.7*,1.0,-2.1,0.6
Cc1cccc(CSc2nc(=O)c3c(n2C)NC(=O)CC3c2cccc(O)c2)c1 (stereo not given),-2.3%,-2.0,-7.7,1.3,0.7,-1.7
O=c1[nH]c2ccccc2nc1/C=C/c1ccc(O)cc1,0.2%,8.8,0.8,45.0*,-4.8,22.5
COC(=O)CCC(=O)Nc1sc(C)c(C)c1C(N)=O,-1.8%,2.8,-40.9*,-0.5,-6.1,0.4
CSc1nc(NC(C)(C)C)nc(Oc2ccc(=O)n(C)n2)n1,-4.2%,3.8,-34.2*,2.0,-6.6,1.0
Cc1ccc(Cl)cc1N1CCN(S(=O)(=O)c2cn(C)c(C)n2)CC1,-2.7%,0.8,6.7,0.5,0.8,0.1
FC(F)(F)c1nc2nc(Cl)c(Cl)nc2[nH]1,-3.4%,·,·,·,·,·
O=S(=O)(c1ccccc1)c1nc(-c2cccs2)oc1N1CCCCC1,-4.6%,35.9*,2.9,1.0,1.4,-0.2
O=C(NCC1(N2CCOCC2)CCCCCC1)c1cnn(-c2nccc(-c3ccco3)n2)c1C1CC1,-4.0%,·,·,·,·,·
Cc1c(C(=O)Nc2ccccc2)sc2nc[nH]c(=O)c12,5.7%,-7.5,-32.9*,-1.1,-8.8,1.2
C[N+]1(CCCCC[N+]2(C)CCCC2)CCCC1,3.1%,·,·,·,·,·
Cc1ccc(Cl)cc1N1CCN(S(=O)(=O)c2cn(C)cn2)CC1,-5.4%,-0.5,-34.6*,13.2,-3.8,-0.7
O=c1oc2ccccc2cc1-c1nc2c(s1)CCc1ccccc1-2,-2.8%,10.9,2.9,20.7,-7.8,-1.0
C=CCOc1c(Br)cc(CNn2nnnc2N)cc1OCC,2.0%,-3.8,-24.0,1.9,-4.8,-0.7
SMILES,Glioma ERSR ind,TRHR PAM,D1 antagonist,D1 agonist,D1 PAM,TRHR agonist
COc1ccc(Cl)cc1NC(=O)Nc1cn(C)nc1C,-2.2%,1.6,-61.2*,16.5,-5.4,-0.4
CCCCN(CC)CCCNC(=O)C1CCN(c2nc3ccc(CC)cc3s2)CC1,·,-6.1,-61.7*,78.9*,6.2,5.1
CSc1nc(N)nc2c1ncn2CC(=O)N1CCN(Cc2c(C)cc(C)cc2C)CC1,-2.2%,·,·,·,·,·
C[C@H](N)C(=O)NCC(=O)N[C@H]1CSSC[C@@H](C(=O)O)NC(=O)[C@H](CO)NC(=O)[C@H]([C@@H](C)O)NC(=O)[C@H](Cc2ccccc2)NC(=O)[C@H]([C@@H](C)O)NC(=O)[C@H](CCCCN)NC(=O)[C@@H](Cc2c[nH]c3ccccc23)NC(=O)[C@H](Cc2ccccc2)NC(=O)[C@H](Cc2ccccc2)NC(=O)[C@H](CC(N)=O)NC(=O)[C@H](CCCCN)NC1=O,-5.6%,·,·,·,·,·
Cc1cccc(Cn2c(=O)n(Cc3ccco3)c(=O)c3ccccc32)c1,1.1%,-5.9,-15.4,1.8,0.8,-0.1
CC1CCCN(CC(O)COc2ccc(-c3ccccc3)cc2)C1 (stereo not given),2.5%,0.3,1.7,41.6*,-1.6,2.0
CCOc1ccc(N/N=C(/C#N)C(N)=O)cc1,-0.1%,1.3,15.8,1.0,-0.7,0.2
Cc1ccc(C(OC(=O)c2ccco2)C(=O)NC(C)(C)C)cc1 (stereo not given),-3.2%,-0.5,-44.2*,-3.0,-10.8,-0.9
O=C(NCCOc1ccc(F)cc1)C1CCC(=O)N(CCN2CCOCC2)C1 (stereo not given),-6.5%,-3.1,-53.0*,-0.1,-4.9,0.8
COC(=O)N[C@H](C(=O)N[C@@H](Cc1ccccc1)[C@@H](O)CN(Cc1ccc(-c2ccccn2)cc1)NC(=O)[C@@H](NC(=O)OC)C(C)(C)C)C(C)(C)C,4.8%,·,·,·,·,·
Cc1ccc(Cn2c3ccccc3c3cnn(CC(=O)Nc4cc(Cl)ccc4C)c(=O)c32)cc1,·,44.6*,5.6,1.6,-5.5,-0.2
CCCC(=O)Nc1ccc(Sc2ccc([N+](=O)[O-])cc2)cc1,-3.1%,-3.1,-27.6,6.7,-8.1,0.4
CC1CN(c2ccc([N+](=O)[O-])c(NCCOc3ccccc3)c2)CCN1 (stereo not given),-3.9%,-3.0,-20.0,32.4*,-9.6,4.2
COc1ccc(C)cc1NC(=O)C(OC(=O)c1ccc([N+](=O)[O-])o1)c1ccccc1 (stereo not given),-1.9%,-4.7,-48.4*,-0.5,-0.1,-1.1
O=[N+]([O-])c1ccc(OCC(O)CN(CCO)CCO)cc1 (stereo not given),-3.3%,-2.4,-34.7*,3.6,-1.2,-0.4
O=C(COC(=O)C1CCC(=O)N1)Nc1cc(Cl)ccc1Cl (stereo not given),-3.8%,7.6,-80.1*,2.8,1.5,-0.7
Cc1cc2ncn(S(=O)(=O)N3CCCCC3)c2cc1C,-2.0%,-5.3,-32.7*,-0.9,-3.0,-0.5
Cc1ccc(S(=O)(=O)N2CCC(C(=O)Nc3ccc4c(c3)OCO4)CC2)cc1,0.1%,2.9,-47.0*,1.8,-8.7,-0.4

# Bioassay records deposited in PubChem BioAssay by National Center for Advancing Translational Sciences (NCATS).
